# Data taken from the supplement of paper PMC8728848.
# About 410 targets per protein were measured; listed, in parts, are those with the strongest signals and a random draw of the rest.
# Legend:
# Test in all cases: glycan array binding signal (z-score within array); higher = stronger binding
# Conditions in all cases: glycan notation: IUPAC condensed, linker removed
# GalNAc(b1-6)GalNAc = molecular target: GalNAc(b1-6)GalNAc
# Outline: (§1)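 The binding signal is a Z-score computed within each array and averaged over linkers. Arrays of the same protein sequence at different concentrations or buffers were also averaged together. Data originate from 3228 arrays in the Consortium for Functional Glycomics database, kept only where the protein sequence was available.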
# GalNAc6S(b1-4)GlcNAc = molecular target: GalNAc6S(b1-4)GlcNAc
# Outline: as §1
# [1] = molecular target: Glc(a1-4)Glc(a1-4)Glc(a1-4)Glc
# Outline: as §1
# Glc(b1-6)Glc = molecular target: Glc(b1-6)Glc
# Outline: as §1
# [2] = molecular target: GlcNAc(a1-4)Gal(b1-3)GlcNAc
# Outline: as §1
# [3] = molecular target: GlcNAc(a1-4)Gal(b1-4)GlcNAc(b1-3)Gal(b1-4)[Fuc(a1-3)]GlcNAc(b1-3)Gal(b1-4)[Fuc(a1-3)]GlcNAc
# Outline: as §1
# [4] = molecular target: GlcNAc(b1-3)Gal(b1-4)GlcNAc
# Outline: as §1
# [5] = molecular target: GlcNAc(b1-3)Gal(b1-4)GlcNAc(b1-2)Man(a1-3)[GlcNAc(b1-3)Gal(b1-4)GlcNAc(b1-2)Man(a1-6)]Man(b1-4)GlcNAc(b1-4)GlcNAc
# Outline: as §1
# [6] = molecular target: GlcNAc(b1-3)Gal(b1-4)GlcNAc(b1-3)Gal(b1-4)GlcNAc(b1-2)[GlcNAc(b1-3)Gal(b1-4)GlcNAc(b1-3)Gal(b1-4)GlcNAc(b1-6)]Man(a1-6)[GlcNAc(b1-3)Gal(b1-4)GlcNAc(b1-3)Gal(b1-4)GlcNAc(b1-2)Man(a1-3)]Man(b1-4)GlcNAc(b1-4)[Fuc(a1-6)]GlcNAc
# Outline: as §1
# Kdn(a2-3)Gal(b1-3)GalNAc = molecular target: Kdn(a2-3)Gal(b1-3)GalNAc
# Outline: as §1
# [7] = molecular target: Neu5Ac(a2-3)Gal(b1-4)GlcNAc(b1-3)Gal(b1-3)GlcNAc
# Outline: as §1
# [8] = molecular target: Neu5Ac(a2-3)Gal(b1-4)GlcNAc(b1-3)Gal(b1-4)GlcNAc(b1-2)Man(a1-3)[Neu5Ac(a2-3)Gal(b1-4)GlcNAc(b1-3)Gal(b1-4)GlcNAc(b1-2)Man(a1-6)]Man(b1-4)GlcNAc(b1-4)GlcNAc
# Outline: as §1
# [9] = molecular target: Neu5Ac(a2-3)Gal(b1-4)[Fuc(a1-3)]GlcNAc(b1-2)Man
# Outline: as §1
# [10] = molecular target: Neu5Ac(a2-3)Gal(b1-4)[Fuc(a1-3)]GlcNAc(b1-3)Gal(b1-4)GlcNAc
# Outline: as §1
# [11] = molecular target: Neu5Ac(a2-6)Gal(b1-4)GlcNAc(b1-2)Man(a1-3)[Neu5Ac(a2-3)Gal(b1-4)GlcNAc(b1-2)Man(a1-6)]Man(b1-4)GlcNAc(b1-4)GlcNAc
# Outline: as §1
# [12] = molecular target: Neu5Ac(a2-6)Gal(b1-4)GlcNAc6S
# Outline: as §1
# Neu5Ac(a2-8)Neu5Ac = molecular target: Neu5Ac(a2-8)Neu5Ac
# Outline: as §1
# [13] = molecular target: Neu5Ac(a2-8)Neu5Ac(a2-8)Neu5Ac
# Outline: as §1
# [14] = molecular target: Neu5Ac9Ac(a2-6)Gal(b1-4)GlcNAc
# Outline: as §1
# [15] = molecular target: Neu5Gc(a2-3)Gal(b1-4)GlcNAc
# Outline: as §1
# [16] = molecular target: Neu5Gc(a2-3)Gal(b1-4)[Fuc(a1-3)]GlcNAc
# Outline: as §1
# [17] = molecular target: Neu5Gc(a2-8)Neu5Ac(a2-3)Gal(b1-4)GlcNAc
# Outline: as §1
binder,measurement,setting,value
Vd7LysM (Verticillium dahliae) (protein) RRGPEPKYPPAAGTSSYCSYWVDYEGDKSCSRVLEDNVVVLKDFARWNPTVGADCSGIKAGNSYCVEAFGEPEPIEVTTTTRAATTTTQPTATTTTFANGIATPQPTQSGMVTNCNKFHWIAEGVSCSQVISFQKITLADFVKWNPSVKSDCSGMWAGVNVCVGVVGSSTDTAKPTTTAPSNGVVTPQPTQPSMVTNCNKFHWIAKGVTCQQVISYQKISLADFVKWNPSVLSDCSGMWAEVQVCVGVIGSTPTTLATTTTTAGNGVSTPLPTQPGMVTNCAKFHWVAKGVTCNQIYSFQKITLEQFVSYNPTVKSDCSGMQAEVQVCVGLIAGTTPTTTRPPTTTAPGNGVSTPQPTQPGMVTNCAKFHWVAKGVTCNQIYSFQKITLEQFVSFNPTVKSDCTGMQAEVNVCVGLIGGNPTPTQTGNGIATPTPIQPGMVSNCKKFHWIAQGVTCQQVISFQKITLADFVKWNTGVGSDCRTMWAETNVCVGV,glycan array binding signal (z-score),GalNAc(b1-6)GalNAc,0.192
same,glycan array binding signal (z-score),GalNAc6S(b1-4)GlcNAc,0.22
same,glycan array binding signal (z-score),[1],0.035
same,glycan array binding signal (z-score),Glc(b1-6)Glc,-1.06
same,glycan array binding signal (z-score),[2],-0.658
same,glycan array binding signal (z-score),[3],1.23
same,glycan array binding signal (z-score),[4],0.117
same,glycan array binding signal (z-score),[5],2.67
same,glycan array binding signal (z-score),[6],2.72
same,glycan array binding signal (z-score),Kdn(a2-3)Gal(b1-3)GalNAc,3.09
same,glycan array binding signal (z-score),[7],1.03
same,glycan array binding signal (z-score),[8],2.5
same,glycan array binding signal (z-score),[9],-0.307
same,glycan array binding signal (z-score),[10],0.427
same,glycan array binding signal (z-score),[11],0.213
same,glycan array binding signal (z-score),[12],0.8
same,glycan array binding signal (z-score),Neu5Ac(a2-8)Neu5Ac,-0.418
same,glycan array binding signal (z-score),[13],-0.119
same,glycan array binding signal (z-score),[14],2.97
same,glycan array binding signal (z-score),[15],0.306
same,glycan array binding signal (z-score),[16],0.377
same,glycan array binding signal (z-score),[17],-0.354
